TRHR PAM = allosteric enhancers of human TRH receptor; 0.66% of 360,000 active; AID 493056; P34981; enhancement, % at 2 µM; TRHR cells, fluo-8 calcium fluorescence, EC20 TRH enhancement; in the data active = enhancement above about 30%
Target sequence (P34981 whole entry, looked up): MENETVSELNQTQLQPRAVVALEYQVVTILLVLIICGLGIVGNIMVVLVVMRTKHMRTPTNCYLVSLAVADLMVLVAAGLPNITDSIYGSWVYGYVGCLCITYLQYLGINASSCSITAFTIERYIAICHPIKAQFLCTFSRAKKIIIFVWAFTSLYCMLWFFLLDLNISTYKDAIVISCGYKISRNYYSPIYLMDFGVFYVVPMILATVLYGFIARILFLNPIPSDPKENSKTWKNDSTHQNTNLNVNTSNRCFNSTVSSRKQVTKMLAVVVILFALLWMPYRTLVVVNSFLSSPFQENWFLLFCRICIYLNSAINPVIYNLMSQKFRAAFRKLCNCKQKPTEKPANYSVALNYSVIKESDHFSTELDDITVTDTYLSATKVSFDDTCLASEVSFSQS
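Enhancer read-out: after compound pinning and an initial kinetic agonist-mode read, an EC20 of TRH (10 nM final) was injected and fluo-8 calcium signal (Ex 480/Em 530) followed at 1 s/cycle for 100 cycles in TRHR-expressing cells.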
TRHR ag = agonists of human TRH receptor | TRHR cells, calcium flux fluo-8, FDSS agonist mode | activation, % at 2 µM | 0.18% of 360,000 active | AID 493084
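Read-out: compound-evoked intracellular calcium rise in TRHR cells, fluo-8 dye, kinetic FDSS fluorescence at 1 s/cycle following a 10-cycle baseline. Cells cultured overnight before dye loading (30 min–1.5 h, RT).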
D1 potentiator = human D1 dopamine receptor positive modulation; P21728; HEK293 TREx D1 cells, calcium flux, dopamine EC20 potentiation; potentiation, % at 10 µM; 0.036% of 360,000 active; AID 504651; in the data active = potentiation above about 30%
D1 agonist = agonists of human D1 dopamine receptor; 1% of 360,000 active; activation, % at 2 µM; HEK293 T-REx D1 cells, calcium flux, agonist mode; P21728
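Inducible HEK293 T-REx D1 cells, force-coupled to calcium signalling, were plated at 4000 cells/well with tetracycline and held overnight at 30 C. After no-wash calcium dye loading, compound-evoked calcium rise over 180 s flagged agonists.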
D1 antag = antagonists of human D1 dopamine receptor | HEK293 TREx D1 cells, calcium flux, dopamine EC80; active compounds read low | activity change, negative = inhibition, % at 10 µM | 3.2% of 360,000 active | P21728; in the data active = activity change below about -30%
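Antagonism measured as reduced calcium response to an EC80 dopamine addition following 180 s compound pre-read; cells were inducible HEK293 Trex D1 plated overnight at 30 C, read kinetically at 1 cycle/sec.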
Hits are given with their value; i = inactive; ! = repeats disagree. The list is not random: actives were taken first. Their share in the collection is about 4.7%. Cut-off read from the data, not from the text of the source, unless noted: active = activation above about 30%; inactive = the rest.

SMILES	TRHR PAM	TRHR ag	D1 potentiator	D1 agonist	D1 antag
COc1cc(C(C(=O)NCC2CCCO2)N(C(=O)Cn2nnc3ccccc32)c2ccc(OC)c(OC)c2)ccc1O (stereo unspecified)	i	i	i	i	-79.9
CC(=O)Nc1c(C)nn(-c2ccccc2)c1N1CCC(C(=O)Nc2ccc(F)cc2Cl)CC1	i	i	i	i	i
CCOC(=O)c1ccc(-c2ccc3c(=O)c4ccccc4n(C)c3c2)cc1F	i	i	i	i	i
Nc1c(Cl)cc(C2=NCCn3c2c2ccc([N+](=O)[O-])cc2[n+]3[O-])cc1Cl	i	i	i	i	-33
Cc1cc(=O)oc2c3c(cc(OCC(=O)NCc4ccncc4)c12)OC(C)(C)CC3	i	i	i	i	i
CCc1ccccc1NC(=O)NC1CC2CCC(C1)N2Cc1cccs1 (stereo unspecified)	i	i	i	i	i
CCCCCOC(=O)CSc1ncnc2c1sc1nc(N3CCOCC3)c3c(c12)CCCC3	i	i	i	i	i
O=C(Nc1cccc(-n2cnnn2)c1)c1ccco1	i	i	i	i	-57.0
Cc1csc(CNc2ncnc3ccc(-c4ccoc4)cc23)c1	i	i	i	i	-62.5!
Cc1nc2c3ccccc3nc(NNC(=O)CCC(=O)N3CCCC(C)C3)n2n1 (stereo unspecified)	i	i	i	i	-33
OCCNc1nc(-c2ccccc2)nc2ccccc12	i	i	i	i	-35
CC(Oc1ccc(Cl)cc1Cl)C(=O)Nc1ccc(N2CCN(C)CC2)cc1 (stereo unspecified)	i	i	i	i	-60
O=C(NNc1ccc([N+](=O)[O-])cc1)c1ccccc1Cl	i	i	i	i	-52
CSc1nnc2c3ccccc3n(Cc3ccccc3)c2n1	i	i	i	i	-56
Cc1ccc(S(=O)(=O)c2cc3cc(C(=O)O)ccc3oc2=O)cc1	i	i	i	i	i
O=C(CNC(=O)C1COc2ccccc2O1)N/N=C\c1cccc(O)c1 (stereo unspecified)	i	i	i	i	i
O=c1c2cc(-c3ccccc3)sc2ncn1/N=C/c1ccco1	i	i	i	i	-33
O=C(Cc1csc(NC(=O)Nc2cccc(Cl)c2)n1)NCc1cccnc1	i	i	i	i	i
N#C/C(=C\c1ccc(/C=C(/C#N)c2nn(CCO)c(N)c2C#N)cc1)c1nn(CCO)c(N)c1C#N	i	i	i	i	i
N#Cc1c(-c2cccnc2)c2c([nH]c1=O)-c1ccccc1OC2	i	i	i	i	-31.1
CCOc1ccc(CN2C(=O)c3ccccc3Sc3ccc(C(=O)NCCCN4CCOCC4)cc32)cc1	i	i	i	30!	i
O=C(NCc1csc(-c2ccccc2)n1)c1ccco1	i	i	i	i	i
COc1ccccc1C(CNC(=O)c1cc(S(=O)(=O)N2CCOCC2)ccc1C)N1CCCC1 (stereo unspecified)	i	i	i	i	i
CCn1c(=O)n(CC)c2cc(N3CCCC3)c(NC(=O)c3ccccc3F)cc21	i	i	i	i	i
CCOC(=O)c1c(NC(=O)COc2ccc(Cl)cc2C)sc(C(C)=O)c1C	i	i	i	i	i
SMILES	TRHR PAM	TRHR ag	D1 potentiator	D1 agonist	D1 antag
CCOc1ccc(C(=O)NC2CC3CCCC(C2)N3CC(C)C)cc1 (stereo unspecified)	i	i	i	i	i
N#Cc1ccc(NC(=O)Nc2ccc(Cl)cc2)cc1	i	i	i	31.0	-41.3
COc1cccc(CN(C)C(=O)c2ccc(C)c(S(=O)(=O)N3CCCCC3)c2)c1	i	i	i	i	-36
Cc1noc(C)c1CN(C(=S)NC(C)C)c1ccccc1	i	i	i	i	-32.3
CC(C(=O)Nc1ccc2c(c1)OCCO2)n1nnc(-c2ccccc2)n1 (stereo unspecified)	i	i	i	i	-52.6
COc1cccc(CNC(=O)C2CCN(c3nnc(-n4c(C)ccc4C)s3)CC2)c1	i	i	i	i	i
O=C1Nc2ccccc2C1Cc1ccccc1 (stereo unspecified)	i	i	i	i	i
Brc1ccc(COc2ncnc3ccccc23)cc1	i	i	i	i	i
Cc1ccc(NC(=S)NC(=O)c2ccc(-c3ccc(Cl)cc3)o2)c(O)c1	i	i	i	i	i
O=C(c1ccccc1)N1CCN(Cc2ccccc2)CC1	i	i	i	i	-53
Cn1c2cc(B(O)O)sc2c2cnn(Cc3c(F)cccc3F)c(=O)c21	i	i	i	i	i
COC(=O)C1=C(C)NC(=O)CC1c1ccccc1F (stereo unspecified)	i	i	i	i	i
O=C(Cc1ccccc1)NC(NC(=S)Nc1cc(Cl)ccc1Cl)C(Cl)(Cl)Cl (stereo unspecified)	i	i	i	i	i
Cc1ccc2c(c1)c1c(c(=O)n(-c3ccccc3C)c(=O)n1CC(=O)NCC1CCCO1)n2C (stereo unspecified)	i	i	i	i	i
CCn1nc(C)c2c(-c3ccccc3)cc(=O)n(C(C)C(=O)NCc3cccc(OC)c3)c21 (stereo unspecified)	i	i	i	i	i
COc1cccc(NC(=O)Nc2nc(-c3ccc(OC)c(OC)c3)cs2)c1	i	i	i	i	-40.4
O=C(NCc1n[nH]c(=S)n1Cc1ccccc1)c1ccc(Cl)cc1Cl	i	i	i	i	-31.4
COCCN(C(=O)CSc1nnc(-c2ccco2)n1C)c1c(N)n(CC(C)C)c(=O)[nH]c1=O	i	i	i	i	i
CCc1nc2sc3c(c2c(=O)n1CCO)CCC3	i	i	i	i	-44
Cc1ccsc1C(=O)NCC(=O)OCc1ccccc1	i	i	i	i	-30.2
Cc1cnc(C(=O)OCC(=O)c2ccc(F)cc2)cn1	i	i	i	i	i
O=C(/C=C/c1ccc(Cl)cc1Cl)N1CCN(c2ccccc2[N+](=O)[O-])CC1	i	i	i	i	i
CCOc1ccc(NC(=O)CN(c2ccc(C)cc2)S(=O)(=O)c2cccs2)cc1	i	i	i	i	i
COc1ccc(NC(=O)CCCc2nnc3n(C)c(=O)c4sccc4n23)cc1	i	i	i	i	-31
CCCCn1c(CNC(=O)c2ccc(OC)cc2)nnc1SCC(=O)Nc1ccccc1	i	i	i	i	-68.6
O=C(NNC(=O)c1ccc(Cl)cc1Cl)Nc1ccccc1	i	i	i	i	-37.8
CCN(CC)S(=O)(=O)c1cccc(NC(=O)COC(=O)c2cc(C)oc2C)c1	i	i	i	i	i
COc1ccc(CN2CCN(CCCc3ccccc3)C(CCO)C2)c(OC)c1 (stereo unspecified)	i	i	i	i	i
COc1ccc(OC)c(NC(=O)Cn2cnc3ccc(S(=O)(=O)N4CCC(C)CC4)cc3c2=O)c1	i	i	i	i	i
COc1ccc(OC)c(CNC(=O)CN2N=C(c3ccc(Cl)cc3)CCC2=O)c1	i	i	i	i	i

Screening results from PubChem.
